# Test results: publication PMC7862700, “An all-to-all approach to the identification of sequence-specific readers for epigenetic DNA modifications on cytosine”
# What was measured:
# Test in all cases: DAPPL (digital affinity profiling via proximity ligation, sequencing); 10 mM Tris-HCl pH 7.5, 50 mM NaCl, 1 mM DTT, 4% glycerol, room temperature, 30 min; GST-TFs on glutathione beads, 16-mer random dsDNA library, 0.1% formaldehyde crosslink after washing; high values mean tight binding
# FLI1 = molecular target: T1, FLI1 (Homo sapiens, UniProt Q01543 1-452); details: protein: recombinant; tags: N-terminal GST; dsDNA, one strand shown
# T1 sequence: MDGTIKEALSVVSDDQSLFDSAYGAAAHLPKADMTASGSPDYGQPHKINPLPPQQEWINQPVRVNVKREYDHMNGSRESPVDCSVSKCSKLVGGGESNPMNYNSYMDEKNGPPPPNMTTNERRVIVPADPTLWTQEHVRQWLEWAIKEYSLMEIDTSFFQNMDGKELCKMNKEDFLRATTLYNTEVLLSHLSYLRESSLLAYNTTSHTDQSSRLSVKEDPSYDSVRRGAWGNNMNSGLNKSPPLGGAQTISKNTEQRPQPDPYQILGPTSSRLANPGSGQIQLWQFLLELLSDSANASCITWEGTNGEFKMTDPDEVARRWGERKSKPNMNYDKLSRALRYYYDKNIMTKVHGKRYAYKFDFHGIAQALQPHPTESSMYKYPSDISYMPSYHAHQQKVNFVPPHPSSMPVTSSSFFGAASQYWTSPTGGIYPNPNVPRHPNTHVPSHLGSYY
# How it was run: (§1)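 A tag-only sample was pooled with DNA-barcoded human transcription factors that had been expressed in yeast as GST fusions and captured on glutathione beads. The pools were incubated for 30 min at room temperature with 200 nmole of a random double-stranded 16-mer DNA library in Tris/NaCl/DTT/glycerol buffer, then washed, crosslinked with 0.1% formaldehyde, proximity-ligated (BsaI/T4 ligase, 1 h, 37 °C), PCR-amplified and sequenced on an Illumina NextSeq500. Binding signal is each hexamer's read frequency for a factor divided by its frequency for the tag-only sample.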
# ELK1 = molecular target: T2, ELK1 (Homo sapiens, UniProt P19419 1-428); details: protein: recombinant; tags: N-terminal GST; dsDNA, one strand shown
# T2 sequence: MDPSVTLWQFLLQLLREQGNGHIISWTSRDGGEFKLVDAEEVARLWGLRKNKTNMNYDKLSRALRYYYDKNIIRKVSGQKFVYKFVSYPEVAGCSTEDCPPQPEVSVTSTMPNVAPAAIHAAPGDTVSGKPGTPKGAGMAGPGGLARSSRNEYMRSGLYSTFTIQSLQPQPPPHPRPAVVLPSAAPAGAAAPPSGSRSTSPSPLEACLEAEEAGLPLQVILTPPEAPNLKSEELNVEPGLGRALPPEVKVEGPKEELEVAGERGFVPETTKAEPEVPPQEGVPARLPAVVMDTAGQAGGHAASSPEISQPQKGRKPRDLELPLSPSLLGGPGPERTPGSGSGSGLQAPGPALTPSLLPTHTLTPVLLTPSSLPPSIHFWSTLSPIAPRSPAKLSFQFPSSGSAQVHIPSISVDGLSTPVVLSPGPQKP
# How it was run: as §1
# GABPA = molecular target: T3, GABPA (Homo sapiens, UniProt Q06546 1-454); details: protein: recombinant; tags: N-terminal GST; dsDNA, one strand shown
# T3 sequence: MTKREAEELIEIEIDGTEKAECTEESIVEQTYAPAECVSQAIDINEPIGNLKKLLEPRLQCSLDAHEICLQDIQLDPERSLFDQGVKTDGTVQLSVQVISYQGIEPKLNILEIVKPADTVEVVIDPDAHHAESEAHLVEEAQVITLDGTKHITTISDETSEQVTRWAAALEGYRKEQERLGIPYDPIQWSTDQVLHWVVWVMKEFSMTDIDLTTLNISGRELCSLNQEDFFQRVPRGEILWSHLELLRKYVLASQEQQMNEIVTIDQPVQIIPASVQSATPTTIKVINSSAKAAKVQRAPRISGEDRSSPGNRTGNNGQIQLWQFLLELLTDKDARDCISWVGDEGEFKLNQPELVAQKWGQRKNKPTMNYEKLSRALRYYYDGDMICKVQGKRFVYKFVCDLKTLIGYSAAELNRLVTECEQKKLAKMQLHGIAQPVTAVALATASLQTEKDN
# How it was run: as §1
# ERG = molecular target: T4, ERG (Homo sapiens, UniProt P11308 1-479); details: protein: recombinant; tags: N-terminal GST; dsDNA, one strand shown
# T4 sequence: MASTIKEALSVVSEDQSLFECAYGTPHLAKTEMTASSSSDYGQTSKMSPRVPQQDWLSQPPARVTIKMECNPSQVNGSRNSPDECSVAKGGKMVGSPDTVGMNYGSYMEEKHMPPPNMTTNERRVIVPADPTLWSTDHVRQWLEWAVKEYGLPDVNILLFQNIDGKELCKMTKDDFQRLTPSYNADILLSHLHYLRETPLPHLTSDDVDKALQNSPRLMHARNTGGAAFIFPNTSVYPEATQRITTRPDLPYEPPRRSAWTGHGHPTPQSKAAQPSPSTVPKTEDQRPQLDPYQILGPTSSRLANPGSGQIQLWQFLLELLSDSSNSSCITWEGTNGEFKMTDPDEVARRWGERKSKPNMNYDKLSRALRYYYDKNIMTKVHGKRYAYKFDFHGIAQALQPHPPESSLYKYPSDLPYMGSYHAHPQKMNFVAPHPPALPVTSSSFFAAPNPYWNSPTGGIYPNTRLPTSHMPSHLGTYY
# How it was run: as §1
# ELF1 = ELF1 (Homo sapiens, UniProt P32519 1-619); details: protein: recombinant; tags: N-terminal GST; dsDNA, one strand shown
# How it was run: as §1
# EHF = molecular target: T5, EHF (Homo sapiens, UniProt Q9NZC4 1-300); details: protein: recombinant; tags: N-terminal GST; dsDNA, one strand shown
# T5 sequence: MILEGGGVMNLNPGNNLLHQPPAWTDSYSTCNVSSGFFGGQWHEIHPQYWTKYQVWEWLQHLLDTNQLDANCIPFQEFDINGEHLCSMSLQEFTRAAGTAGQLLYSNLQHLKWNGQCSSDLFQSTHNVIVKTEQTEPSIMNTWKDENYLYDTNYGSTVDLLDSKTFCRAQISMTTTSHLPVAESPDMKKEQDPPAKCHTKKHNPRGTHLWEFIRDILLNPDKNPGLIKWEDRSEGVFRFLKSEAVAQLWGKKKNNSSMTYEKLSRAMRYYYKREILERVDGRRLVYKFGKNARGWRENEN
# How it was run: as §1
# SPI1 = SPI1 (Homo sapiens, UniProt P17947 1-270); details: protein: recombinant; tags: N-terminal GST; dsDNA, one strand shown
# How it was run: as §1
# SPIB = SPIB (Homo sapiens, UniProt Q01892 1-262); details: protein: recombinant; tags: N-terminal GST; dsDNA, one strand shown
# How it was run: as §1
# ELK3 = molecular target: T6, ELK3 (Homo sapiens, UniProt P41970 1-407); details: protein: recombinant; tags: N-terminal GST; dsDNA, one strand shown
# T6 sequence: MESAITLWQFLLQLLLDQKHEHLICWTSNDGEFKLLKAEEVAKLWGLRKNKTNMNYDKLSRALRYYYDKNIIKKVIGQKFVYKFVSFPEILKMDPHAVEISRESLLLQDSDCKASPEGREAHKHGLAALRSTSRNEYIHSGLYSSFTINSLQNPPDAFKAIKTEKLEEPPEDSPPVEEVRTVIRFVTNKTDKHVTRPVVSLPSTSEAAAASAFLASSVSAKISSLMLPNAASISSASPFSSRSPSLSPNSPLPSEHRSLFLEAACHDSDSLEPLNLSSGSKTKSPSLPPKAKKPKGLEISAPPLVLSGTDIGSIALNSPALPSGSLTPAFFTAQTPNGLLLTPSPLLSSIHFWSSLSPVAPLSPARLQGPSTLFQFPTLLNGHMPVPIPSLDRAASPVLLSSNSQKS
# How it was run: as §1
# FEV = molecular target: T7, FEV (Homo sapiens, UniProt Q99581 1-238); details: protein: recombinant; tags: N-terminal GST; dsDNA, one strand shown
# T7 sequence: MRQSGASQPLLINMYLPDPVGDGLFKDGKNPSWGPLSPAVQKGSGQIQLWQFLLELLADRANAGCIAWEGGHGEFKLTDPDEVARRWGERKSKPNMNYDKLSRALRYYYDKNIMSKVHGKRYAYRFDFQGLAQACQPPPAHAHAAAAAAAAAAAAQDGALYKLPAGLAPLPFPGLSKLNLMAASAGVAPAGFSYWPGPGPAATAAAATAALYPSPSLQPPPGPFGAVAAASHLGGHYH
# How it was run: as §1
# ETV5 = ETV5 (Homo sapiens, UniProt P41161 1-510); details: protein: recombinant; tags: N-terminal GST; dsDNA, one strand shown
# How it was run: as §1
# HSF1 = HSF1 (Homo sapiens, UniProt Q00613 1-529); details: protein: recombinant; tags: N-terminal GST; chain copies: 3; dsDNA, one strand shown
# How it was run: as §1
# SPIC = molecular target: T8, SPIC (Homo sapiens, UniProt Q8N5J4 1-248); details: protein: recombinant; tags: N-terminal GST; dsDNA, one strand shown
# T8 sequence: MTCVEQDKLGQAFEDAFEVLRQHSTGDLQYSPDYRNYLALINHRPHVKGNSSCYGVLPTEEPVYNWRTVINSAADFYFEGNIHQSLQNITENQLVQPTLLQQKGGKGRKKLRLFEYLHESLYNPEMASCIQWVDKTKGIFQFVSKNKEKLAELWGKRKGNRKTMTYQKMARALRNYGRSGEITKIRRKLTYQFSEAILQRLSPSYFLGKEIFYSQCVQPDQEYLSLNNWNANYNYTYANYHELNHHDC
# How it was run: as §1
# ELF4 = ELF4 (Homo sapiens, UniProt Q99607 1-663); details: protein: recombinant; tags: N-terminal GST; dsDNA, one strand shown
# How it was run: as §1
# ELK4 = molecular target: T9, ELK4 (Homo sapiens, UniProt P28324-2 1-405); details: protein: recombinant; tags: N-terminal GST; dsDNA, one strand shown
# T9 sequence: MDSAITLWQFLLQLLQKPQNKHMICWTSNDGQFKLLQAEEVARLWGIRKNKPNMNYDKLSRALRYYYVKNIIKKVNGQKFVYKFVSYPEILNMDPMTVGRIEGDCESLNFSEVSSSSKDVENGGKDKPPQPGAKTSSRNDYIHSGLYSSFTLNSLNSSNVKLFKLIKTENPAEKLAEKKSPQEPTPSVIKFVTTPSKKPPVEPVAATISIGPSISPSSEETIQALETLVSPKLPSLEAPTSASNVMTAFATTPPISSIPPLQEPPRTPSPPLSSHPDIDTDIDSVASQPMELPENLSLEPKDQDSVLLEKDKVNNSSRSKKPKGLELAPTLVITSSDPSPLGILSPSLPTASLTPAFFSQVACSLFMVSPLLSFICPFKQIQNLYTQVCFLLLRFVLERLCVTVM
# How it was run: as §1
# ETV2 = molecular target: T10, ETV2 (Homo sapiens, UniProt O00321 1-342); details: protein: recombinant; tags: N-terminal GST; dsDNA, one strand shown
# T10 sequence: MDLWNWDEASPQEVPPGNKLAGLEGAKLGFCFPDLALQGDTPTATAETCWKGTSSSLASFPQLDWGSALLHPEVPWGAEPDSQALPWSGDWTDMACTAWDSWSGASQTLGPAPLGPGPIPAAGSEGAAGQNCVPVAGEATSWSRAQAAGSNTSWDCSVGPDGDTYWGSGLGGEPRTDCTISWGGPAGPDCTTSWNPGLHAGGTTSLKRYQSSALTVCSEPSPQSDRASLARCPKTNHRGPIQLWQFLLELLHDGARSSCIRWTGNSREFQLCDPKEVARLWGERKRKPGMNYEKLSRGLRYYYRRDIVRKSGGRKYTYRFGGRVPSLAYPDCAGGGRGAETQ
# How it was run: as §1
# ELF3 = molecular target: T11, ELF3 (Homo sapiens, UniProt P78545 1-371); details: protein: recombinant; tags: N-terminal GST; dsDNA, one strand shown
# T11 sequence: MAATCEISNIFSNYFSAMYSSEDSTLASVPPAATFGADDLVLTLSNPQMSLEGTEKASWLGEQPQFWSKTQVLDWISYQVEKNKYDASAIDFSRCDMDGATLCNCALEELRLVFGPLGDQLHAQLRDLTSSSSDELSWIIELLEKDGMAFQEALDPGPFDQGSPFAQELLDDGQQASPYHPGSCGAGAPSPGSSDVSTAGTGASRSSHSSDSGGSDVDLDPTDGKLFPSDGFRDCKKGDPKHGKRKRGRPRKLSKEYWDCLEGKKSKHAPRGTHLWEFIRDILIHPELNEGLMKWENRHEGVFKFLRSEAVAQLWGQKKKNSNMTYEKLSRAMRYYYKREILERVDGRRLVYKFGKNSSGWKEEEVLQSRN
# How it was run: as §1
# CRX = CRX (Homo sapiens, UniProt O43186 1-299); details: protein: recombinant; tags: N-terminal GST; dsDNA, one strand shown
# How it was run: as §1
# ETV1 = ETV1 (Homo sapiens, UniProt P50549 1-477); details: protein: recombinant; tags: N-terminal GST; dsDNA, one strand shown
# How it was run: as §1
# Sequence of SPIB (Q01892 whole entry): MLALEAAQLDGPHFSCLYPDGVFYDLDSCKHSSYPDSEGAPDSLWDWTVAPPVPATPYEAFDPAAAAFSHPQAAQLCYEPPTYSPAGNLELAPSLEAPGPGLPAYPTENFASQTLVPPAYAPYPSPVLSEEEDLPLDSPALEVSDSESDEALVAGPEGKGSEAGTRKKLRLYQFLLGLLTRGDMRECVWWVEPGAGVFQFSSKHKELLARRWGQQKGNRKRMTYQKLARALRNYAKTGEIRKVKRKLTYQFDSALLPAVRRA
# Sequence of ETV1 (P50549 whole entry): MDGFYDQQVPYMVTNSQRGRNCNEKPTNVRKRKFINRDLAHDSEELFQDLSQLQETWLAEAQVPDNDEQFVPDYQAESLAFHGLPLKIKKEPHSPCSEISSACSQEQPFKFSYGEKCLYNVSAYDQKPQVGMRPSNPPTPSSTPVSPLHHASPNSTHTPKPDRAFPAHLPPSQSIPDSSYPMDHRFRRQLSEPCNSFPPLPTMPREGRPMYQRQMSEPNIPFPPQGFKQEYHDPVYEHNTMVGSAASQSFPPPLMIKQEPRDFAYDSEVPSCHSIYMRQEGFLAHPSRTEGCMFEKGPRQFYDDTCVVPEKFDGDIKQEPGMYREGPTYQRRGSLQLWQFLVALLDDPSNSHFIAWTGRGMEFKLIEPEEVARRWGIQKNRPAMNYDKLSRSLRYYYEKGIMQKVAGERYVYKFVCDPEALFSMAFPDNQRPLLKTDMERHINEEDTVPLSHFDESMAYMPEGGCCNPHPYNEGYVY
# Sequence of HSF1 (Q00613 whole entry): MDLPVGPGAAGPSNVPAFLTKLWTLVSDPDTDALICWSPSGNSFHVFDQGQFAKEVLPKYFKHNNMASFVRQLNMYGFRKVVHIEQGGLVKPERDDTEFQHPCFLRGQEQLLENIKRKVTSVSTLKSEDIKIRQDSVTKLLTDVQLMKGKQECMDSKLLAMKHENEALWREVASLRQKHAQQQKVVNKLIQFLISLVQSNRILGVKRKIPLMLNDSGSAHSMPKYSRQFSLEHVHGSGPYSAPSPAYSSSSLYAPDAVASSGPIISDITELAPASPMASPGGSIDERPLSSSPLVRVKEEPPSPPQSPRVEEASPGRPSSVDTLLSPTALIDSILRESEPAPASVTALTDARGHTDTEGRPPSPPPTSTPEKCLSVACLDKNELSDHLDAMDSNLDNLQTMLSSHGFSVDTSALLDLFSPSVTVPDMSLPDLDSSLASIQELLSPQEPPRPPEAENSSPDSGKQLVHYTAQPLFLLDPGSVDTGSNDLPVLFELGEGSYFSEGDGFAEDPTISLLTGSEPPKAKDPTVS
# Sequence of ETV5 (P41161 whole entry): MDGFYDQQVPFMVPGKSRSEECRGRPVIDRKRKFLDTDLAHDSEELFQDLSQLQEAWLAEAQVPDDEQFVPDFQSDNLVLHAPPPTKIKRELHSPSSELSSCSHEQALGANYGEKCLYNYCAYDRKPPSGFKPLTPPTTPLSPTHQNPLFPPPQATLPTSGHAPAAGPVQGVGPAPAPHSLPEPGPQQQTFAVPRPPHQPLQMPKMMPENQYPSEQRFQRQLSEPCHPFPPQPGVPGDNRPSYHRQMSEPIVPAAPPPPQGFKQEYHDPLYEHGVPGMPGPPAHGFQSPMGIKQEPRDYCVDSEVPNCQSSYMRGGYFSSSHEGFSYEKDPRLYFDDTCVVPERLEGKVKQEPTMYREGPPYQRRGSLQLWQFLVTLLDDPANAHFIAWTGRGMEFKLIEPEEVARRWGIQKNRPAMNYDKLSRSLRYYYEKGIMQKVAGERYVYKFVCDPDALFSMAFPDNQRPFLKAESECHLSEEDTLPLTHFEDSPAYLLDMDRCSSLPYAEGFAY
# Sequence of ELF1 (P32519 whole entry): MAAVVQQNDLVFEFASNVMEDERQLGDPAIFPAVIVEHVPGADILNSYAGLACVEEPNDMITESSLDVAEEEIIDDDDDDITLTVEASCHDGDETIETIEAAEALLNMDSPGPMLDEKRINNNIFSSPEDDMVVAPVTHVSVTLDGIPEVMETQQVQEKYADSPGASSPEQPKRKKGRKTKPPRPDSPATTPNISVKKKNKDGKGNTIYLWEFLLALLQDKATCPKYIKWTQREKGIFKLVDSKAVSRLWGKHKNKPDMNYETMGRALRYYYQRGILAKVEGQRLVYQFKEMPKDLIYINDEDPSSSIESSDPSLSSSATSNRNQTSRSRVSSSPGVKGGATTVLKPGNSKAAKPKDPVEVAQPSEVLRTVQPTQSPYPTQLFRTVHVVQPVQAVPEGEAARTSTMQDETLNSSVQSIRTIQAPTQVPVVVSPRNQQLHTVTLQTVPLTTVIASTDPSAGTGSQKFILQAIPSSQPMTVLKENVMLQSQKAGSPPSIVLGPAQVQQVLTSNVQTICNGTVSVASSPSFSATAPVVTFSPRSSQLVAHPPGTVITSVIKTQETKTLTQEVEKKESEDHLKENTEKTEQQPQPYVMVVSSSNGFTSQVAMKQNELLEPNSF
# Sequence of CRX (O43186 whole entry): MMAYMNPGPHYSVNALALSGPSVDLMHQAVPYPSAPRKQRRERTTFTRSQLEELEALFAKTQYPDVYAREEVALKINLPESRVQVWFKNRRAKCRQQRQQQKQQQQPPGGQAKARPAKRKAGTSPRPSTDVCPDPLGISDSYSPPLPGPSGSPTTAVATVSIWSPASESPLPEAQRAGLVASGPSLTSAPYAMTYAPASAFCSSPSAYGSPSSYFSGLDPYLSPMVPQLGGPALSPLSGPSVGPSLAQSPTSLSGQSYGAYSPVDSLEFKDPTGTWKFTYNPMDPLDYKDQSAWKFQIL
# Sequence of ELF4 (Q99607 whole entry): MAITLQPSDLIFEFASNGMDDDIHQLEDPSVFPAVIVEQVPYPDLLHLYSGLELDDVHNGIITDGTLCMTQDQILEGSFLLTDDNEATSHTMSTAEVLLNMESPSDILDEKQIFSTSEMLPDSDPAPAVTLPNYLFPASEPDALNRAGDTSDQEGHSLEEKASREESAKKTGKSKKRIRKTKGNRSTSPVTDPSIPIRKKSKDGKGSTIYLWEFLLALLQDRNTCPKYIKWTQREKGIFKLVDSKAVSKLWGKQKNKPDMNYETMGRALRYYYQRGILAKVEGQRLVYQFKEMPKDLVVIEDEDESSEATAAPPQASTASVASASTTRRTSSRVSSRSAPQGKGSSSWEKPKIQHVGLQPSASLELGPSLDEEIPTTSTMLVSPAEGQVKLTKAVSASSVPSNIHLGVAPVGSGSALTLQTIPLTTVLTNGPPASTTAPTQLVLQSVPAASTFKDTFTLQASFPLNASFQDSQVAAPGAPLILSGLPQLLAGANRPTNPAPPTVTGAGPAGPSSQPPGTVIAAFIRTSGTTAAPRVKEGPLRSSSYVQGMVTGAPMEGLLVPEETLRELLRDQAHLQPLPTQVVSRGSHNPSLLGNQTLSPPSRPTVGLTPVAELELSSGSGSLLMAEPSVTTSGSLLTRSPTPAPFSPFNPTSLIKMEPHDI
sequence,measurement,setting,value
CGCCTA,binding signal,FLI1,"1.17 fold enrichment (6-mer frequency, TF over GST control)"
same,binding signal,ELK1,"1.19 fold enrichment (6-mer frequency, TF over GST control)"
same,binding signal,GABPA,"1.15 fold enrichment (6-mer frequency, TF over GST control)"
same,binding signal,ERG,"1.14 fold enrichment (6-mer frequency, TF over GST control)"
same,binding signal,ELF1,"1.16 fold enrichment (6-mer frequency, TF over GST control)"
same,binding signal,EHF,"1.23 fold enrichment (6-mer frequency, TF over GST control)"
same,binding signal,SPI1,"1.13 fold enrichment (6-mer frequency, TF over GST control)"
same,binding signal,SPIB,"1.22 fold enrichment (6-mer frequency, TF over GST control)"
same,binding signal,ELK3,"1.24 fold enrichment (6-mer frequency, TF over GST control)"
same,binding signal,FEV,"1.11 fold enrichment (6-mer frequency, TF over GST control)"
same,binding signal,ETV5,"1.18 fold enrichment (6-mer frequency, TF over GST control)"
same,binding signal,HSF1,"1.15 fold enrichment (6-mer frequency, TF over GST control)"
same,binding signal,SPIC,"1.36 fold enrichment (6-mer frequency, TF over GST control)"
same,binding signal,ELF4,"1.12 fold enrichment (6-mer frequency, TF over GST control)"
same,binding signal,ELK4,"1.28 fold enrichment (6-mer frequency, TF over GST control)"
same,binding signal,ETV2,"1.13 fold enrichment (6-mer frequency, TF over GST control)"
same,binding signal,ELF3,"1.06 fold enrichment (6-mer frequency, TF over GST control)"
same,binding signal,CRX,"1.18 fold enrichment (6-mer frequency, TF over GST control)"
same,binding signal,ETV1,"1.12 fold enrichment (6-mer frequency, TF over GST control)"
